Measured values: PubChem BioAssay AID1025 (Sanford-Burnham Center for Chemical Genomics, 2008)
The whole screen tested about 96,000 compounds, of which fewer than 10 were called active.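 Rule for the calls: active = activation factor of at least 2 at 5 µM in the primary screen; inactive = the rest.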 Only a sample is shown.

Target: Cytochrome P450 2C19 (Homo sapiens) (UniProt P33261)
Experiment: enhancers of cytochrome P450 2C19 turnover – biochemical, luminescence, primary screen (AID 1025);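 note: 0 = wells with 2.5 mM tranylcypromine and 1 = vehicle-only wells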
Conditions: recombinant CYP2C19, luciferin-H EGE luminescence; at 5 µM; stronger effect = higher value; 0 = fully inhibited enzyme, 1 = untreated enzyme

Chain of Cytochrome P450 2C19 (Homo sapiens) (P33261 whole entry, looked up): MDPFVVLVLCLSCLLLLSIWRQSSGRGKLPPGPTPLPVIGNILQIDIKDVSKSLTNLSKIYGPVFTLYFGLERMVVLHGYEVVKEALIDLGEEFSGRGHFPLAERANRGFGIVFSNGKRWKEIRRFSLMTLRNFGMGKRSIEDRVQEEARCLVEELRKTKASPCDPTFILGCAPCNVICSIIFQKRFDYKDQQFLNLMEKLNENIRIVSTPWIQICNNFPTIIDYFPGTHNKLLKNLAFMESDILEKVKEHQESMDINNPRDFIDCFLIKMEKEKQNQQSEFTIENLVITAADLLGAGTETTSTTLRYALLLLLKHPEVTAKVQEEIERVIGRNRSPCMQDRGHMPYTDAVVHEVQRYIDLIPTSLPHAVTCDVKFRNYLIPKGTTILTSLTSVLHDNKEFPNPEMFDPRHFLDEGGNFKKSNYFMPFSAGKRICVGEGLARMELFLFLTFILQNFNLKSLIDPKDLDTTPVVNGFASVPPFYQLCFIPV

Activation factor, inactive:
CCC(C)NC(=O)c1c(N)n(/N=C/c2cccs2)c2nc3ccccc3nc12 (centres undefined) 0.9
Cc1ccc(C(=O)N2CCN(C(=O)N3CCOCC3)CC2)cc1 0.9
Cc1cccc(NC(=O)/C(=C\c2ccco2)NC(=O)c2ccccc2)c1 0.9
CC(C)Oc1ccc(CCc2n[nH]c(=S)n2Cc2ccccc2)cc1 0.8
CCOC(=O)/C(=C\c1ccc([N+](=O)[O-])cc1)C(=O)c1cc(C(C)=O)c(Nc2ccccc2)s1 0.4
CCOc1cccc(SCc2noc(C(=O)NC(C)C)c2C(=O)O)c1 0.9
Cc1cccc(C(=O)NCCCN2CCCC2=O)c1 0.8
COc1ccc(C(=O)NNC(=O)c2cnccn2)cc1[N+](=O)[O-] 0.9
Cc1cc(=O)[nH]c(SCc2cccc(F)c2)n1 0.9
COc1ccc(NC(=O)/C(Cl)=C(/Cl)S(=O)Cc2ccc(C)cc2)cn1 (centres undefined) 0.7
COc1ccc(/C=C2\CCCC3C2=NN(C(=O)c2scnc2C)C3c2ccc(OC)cc2)cc1 (centres undefined) 0.7
Cc1ccccc1-n1nc(C)c2cc(C(=O)NC3CC3)sc21 0.4
Cc1onc(-c2c(Cl)cccc2Cl)c1C(=O)c1c[nH]c(C(=O)NC2CC2)c1 1
Cc1cccc(C(=O)Nc2ccc(C(=O)/C=C/c3cccs3)cc2)c1 1
CCOc1ccc(S(=O)(=O)NCCSc2ccccc2)cc1 0
CN(C)S(=O)(=O)c1ccc(N2CCCC2)c(C(=O)NCc2ccccc2)c1 0.4
COc1ccc(C(=O)Nc2nc(-c3ccc(OC)cc3)c(-c3ccc([N+](=O)[O-])cc3)s2)cc1 0.9
Cc1nn(Cc2ccccc2Cl)c(C)c1NC(=O)Cn1nc([N+](=O)[O-])c(Cl)c1C 1
COC(=O)Nc1sc2nc(C)cc(C)c2c1-n1cccc1 0.8
CCCc1nnc(NC(=O)c2cccs2)s1 0.9
O=C1Nc2ccc(Br)cc2/C1=N/N=C/C1=C(N2CCOCC2)C(=C\c2ccccc2)/CC1 1
O=C(N/N=C\c1cccc(Br)c1)c1ccccc1-n1cccc1 0.3
CC(=O)N1Cc2ccccc2CC1C(=O)O (centres undefined) 1.2
O=C(c1cccc(N2CCCC2=O)c1)N1CCOCC1 1.1
Cc1nn(CCOc2ccccc2)c(=O)n1-c1ccccc1F 0.5
O=C(NCc1ccccc1)[C@@H]1CSC2c3ccccc3C(=O)N21 (some centres undefined) 0.2
N=c1ccn(CC(=O)NC(N)=O)c2ccccc12 1.1
CCC(=O)c1c[nH]c(C(=O)NCC2CCCO2)c1 (centres undefined) 1
COc1ccc(Nc2nc(Cl)nc(NCc3ccco3)n2)cc1 1
CN(C)/C=C/C(=O)c1ccccc1F 1.1
C=CCn1c(Cn2nnc3ccccc32)nnc1SCC(=O)N/N=C/c1cc(Br)cc(OC)c1O 0.8
COC(=O)CCSc1cc([N+](=O)[O-])cc2c1c(C1OCCS1)nn2-c1ccccc1 (centres undefined) 0.9
NC(=O)c1nsc(C(=O)N(CC(=O)NCc2ccc(F)cc2)Cc2ccco2)c1N 0.8
CCNC(=O)NC(=O)C(C)OC(=O)c1cc(S(=O)(=O)N2CCCCCC2)ccc1OC (centres undefined) 0.3
CCOC(=O)c1c(-c2ccccc2)csc1NC(=S)NC(=O)c1ccccc1 1.1
CCCNC(=O)c1ccccc1NC(=O)CSCc1ccc(OC)cc1 0.5
CC(C)NC(=O)C(=O)N/N=C/c1ccco1 1.1
CC(C)CCNC(=O)CC1C(=O)N(Cc2ccccc2)C(C)c2nc3ccccc3n21 (centres undefined) 0.1
CCCCc1nc(NCCN)c(C#N)c2c1CSC(C)(C)C2 0.7
Cc1ccc(S(=O)(=O)NCC(C)NS(C)(=O)=O)cc1 (centres undefined) 0.8
O=C(Nc1ccc(Sc2ccc(Br)cc2)cc1)c1ccco1 0.9
CCCn1nnnc1NC(=O)COc1ccc(Cl)cc1C 0.3
Cc1ccc(N(CC(=O)Nc2cccc(N(C)S(C)(=O)=O)c2)S(C)(=O)=O)cc1 1
O=C(NCCCCCCNC(=O)NCc1ccco1)NCc1ccco1 1.1
CCCCNC(=O)CCn1c(=S)[nH]c2cc3c(cc2c1=O)OCO3 0.6
CCC(=O)OCc1c(C(F)(F)F)nn(C)c1Oc1cccc(C(F)(F)F)c1 0.4
COc1ccc(N(CC(=O)N/N=C/c2cccs2)S(=O)(=O)c2ccc(OC)c(OC)c2)cc1 0
CCc1c(C)sc(NC(=O)c2cccs2)c1C(N)=O 0.2
Cc1nnc(NCCO)c2ccccc12 0.9
COc1cc(/C=N/NC(=O)Nc2ccccc2)ccc1OCCOc1ccccc1C 1
Cc1[nH]nc(-c2ccc(OCc3cnn(-c4ccccc4)c3)cc2O)c1Oc1ccc(Cl)cc1 0.8
COc1ccc2c(c1)SC(C)CC2=O (centres undefined) 0.2
COC(=O)Nc1ccc(S(=O)(=O)N2CCN(CCN3C(=O)C4C5C=CC(C5)C4C3=O)CC2)cc1 (centres undefined) 0.9
Cc1ccc(O)c(CNc2nc3ccccc3n2C)c1 0.6
CSc1ccc(CCNC(=O)C2CCN(c3nnc(-n4cccc4)s3)CC2)cc1 0.7
O=C(CCc1ccc(S(=O)(=O)NC2CCCCC2)cc1)NCc1ccccc1 0.4
O=c1[nH]c2c(c(=O)n1Cc1ccccc1)CCC2 1
Cc1ccc2nc(/C(C#N)=C\c3ccc(OC(=O)c4cccs4)cc3)[nH]c2c1 0.5
O=C(/C=C/c1ccccc1)c1ccoc1 0.7
CN1C2CCC1/C(=C\c1ccccc1Cl)C(=O)/C2=C\c1ccccc1Cl 1.1
CC(N=Cc1nc(-c2ccccc2)oc1O)c1ccccc1 (centres undefined) 0.3
O=C(NCN1CCN(CCO)CC1)c1cnccn1 1.1
CC(Oc1ccc(Cl)cc1Cl)C(=O)/C=C/N(C)C (centres undefined) 0.4
CN(C)/C=C(\C#N)C(=O)c1cccnc1Oc1cccc(F)c1 0.6
